In PubChem BioAssay AID1117319 (Southern Research Institute, 2015):
Several values for one entry are separate records, joined by “and”; a condition that tells them apart may be missing. Equal values may be shown once. About 1,500 (0.58%) of roughly 260,000 compounds were called active. Roughly 5% stayed inconclusive and do not appear here.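 Rule for the calls: active = inhibition above a set limit at one or more doses, reproduced on every date tested; inconclusive = results disagree between test dates, or hit never tested in dose response; inactive = the rest.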 The list is a sample of the results. Entries with a potency or affinity are not part of this list.

target: Virion infectivity factor (Human immunodeficiency virus type 1 group M subtype B (isolate BH10)) + Virion infectivity factor (Human immunodeficiency virus type 1 group M subtype B (isolate BRU/LAI)) + Virion infectivity factor (Human immunodeficiency virus type 1 group M subtype B (isolate PCV12)) + Virion infectivity factor (Human immunodeficiency virus type 1 group M subtype B (isolate HXB2)) + DNA dC->dU-editing enzyme APOBEC-3G (Homo sapiens) (UniProt P69720+P69721+P69722+P69723+Q9HC16); test: HIV-1 Vif–A3G interaction blockers – biochemical, TR-FRET, GST-Vif 1-94, biotin-A3G peptide, dose response retest, primary screen (AID 1117319); conditions: TR-FRET GST-Vif / biotin-A3G peptide binding; active compounds read high;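 note: Vif residues 1-94 fused to GST binding biotinylated APOBEC3G peptide 110-148; 0% = full assay without inhibitor and 100% = GST in place of GST-Vif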

inhibition, inactive:
CNCc1ccccc1Sc1cccc(O)c1 -4.96%
CNCc1ccccc1Sc1ccc(OC)cc1 4.31%
Cc1ccc(O)c(Sc2cc(C)ccc2O)c1 3.64%
CNCc1ccccc1Sc1cccc2ccccc12 -4.29%
O=C(COc1cc(F)ccc1[N+](=O)[O-])Nc1ccc2c(c1)OCO2 -6.99%
CNCCCOc1cccc(Oc2ccccc2)c1 9.66%
COc1cccc2cc(C(=O)c3ccccc3)oc12 -4.51%
O=C(NCc1ccc2c(c1)OCO2)c1ccccn1 10.1%
O=C(Nc1ccc2c(c1)OCO2)c1cc2ncc(Br)cn2n1 6.91%
O=C(NN1CCOCC1)c1cc(-c2ccc(Cl)c(Cl)c2)nc2ccccc12 -15.2%
CC1CC(OCC(O)CN2CCOCC2)CC(C)(C)C1 (stereo not given) -2.99%
N#CCC(=O)Nc1ccc(C(=O)OC(C(=O)Nc2cc(C(F)(F)F)ccc2Cl)c2ccccc2)cc1 (stereo not given) 6.13%
CCOC(=O)C(=NC1CCS(=O)(=O)C1)NNc1cc(Cl)ccc1Cl (stereo not given) 11.7%
COC(=O)Cn1ncn2cccc2c1=O 31%
CCOC(=O)CCCn1ncn2c(cc3occc32)c1=O 7.22%
CC1CCCCC1NC(=O)CCNS(=O)(=O)c1ccc2c(c1)CCC(=O)N2 (stereo not given) 6.16%
COC(=O)c1ccc(C)c(NC(=O)c2nn(C)c(=O)c3ccccc23)c1 0.46%
CCCn1nc(C(=O)Nc2cccc(C(=O)OC)c2)c2ccccc2c1=O 0.28%
CCN(C(=O)C1CCCCC1)c1nnc(-c2cccnc2)s1 -11.9%
O=C(C1CCCN1S(=O)(=O)c1cccc2cccnc12)N1CCc2ccccc2C1 (stereo not given) 8.45%
O=C(C1CCN(S(=O)(=O)c2cccc3cccnc23)CC1)N1CCN(c2ccccc2)CC1 3.12%
O=C1CCCN1CCCNC(=S)Nc1cccc2ccccc12 30.4%
CC(C)OC(=O)CSc1nnc(-c2ccncc2)n1N -2.43%
O=c1cc(CN2CCCc3ccccc32)nc2sccn12 22%
O=c1cc(CN2CCc3ccccc32)nc2sccn12 23.2%
Cc1ccc(CCNc2ncnc(Cl)c2N)cc1 -3.15%
Cc1nn(C)cc1/C=N\NC(=O)c1ccc(Cn2cc(Cl)cn2)cc1 -3.19%
COc1cc(C(C#N)N2CCCCC2)ccc1O (stereo not given) 7.46%
COc1cccc(C(C#N)N2N=C(C)CC2(C)C)c1O (stereo not given) -2.38%
O=S(=O)(Nc1cccc(-n2cnnn2)c1)c1ccccc1F -7.41%
COc1ccc(N=Cc2sc3ccccc3c2Cl)cc1 0.88%
Oc1c(C=Nc2ccccc2)sc2ccccc12 -6.91%
CCCOc1ccc(NC(N)=O)cc1OCCC 0.61%
C=C1CCN([C@H](C(=O)NCc2ccc(OC)cc2)C(C)C)S(=O)(=O)c2ccccc21 2.28%
CCCn1nnc(NC(=O)c2ccc(-c3cc(Cl)ccc3Cl)o2)n1 3.66%
O=C(NNC(=O)c1ccc(Cl)c(Cl)c1)c1cccnc1 -10.1%
COCc1nnc(NS(=O)(=O)c2ccc(Cl)cc2)s1 -13.7%
Cc1cc[n+](CCC(=O)O)c2ccccc12 27.6%
Cc1ccnc2ccc(P(=O)(c3ccccc3)c3ccccc3)cc12 -4.5%
Nc1ccc(S(=O)C(F)(F)F)cc1 (stereo not given) -4.35%
CC[n+]1ccc(C[n+]2ccccc2)c2ccccc21 31.8%
CC(C)CN(C(=O)COC(=O)Cc1c[nH]c2ccccc12)C1CCS(=O)(=O)C1 (stereo not given) -1.62%
Cn1cnc([N+](=O)[O-])c1C(=O)Nc1cccc([N+](=O)[O-])c1 -0.16%
CCc1ccc(NC(=O)CSCc2ccc(C(=O)O)cc2)cc1 2.67%
O=C(/C(=C(\[O-])c1ccccc1)[n+]1ccc2ccccc2c1)c1ccc(Cl)cc1 -6.22%
Cc1cc(C)c(S(=O)(=O)Nc2cc(SCC(=O)O)c(O)c3ccccc23)cc1C 29.4%
Cc1ccc(C)c(S(=O)(=O)Nc2cc(SCC(=O)O)c(O)c3ccccc23)c1 30.9%
COC(=O)c1cc2sccc2n1CC(=O)Nc1ccc(OC)c(OC)c1OC -6.58% and -2.62%
C1CCc2nnc(-c3nnc4n3CCCCC4)n2CC1 -7.36%
Cc1ccc(-c2nnc3n2CCCCC3)cc1 32.1%
O=C(Nc1cccc2nsnc12)c1ccc2c(c1)OCO2 -0.24%
COc1cccc(OCC(O)CN2CCN(c3ccc(Cl)cc3)CC2)c1 (stereo not given) 2.34%
COc1ccc(O)c(/C=N/c2sc(C)c(C)c2C#N)c1 10.1%
COc1ccc(S(=O)(=O)N2CCOCC2)cc1C(=O)Nc1cc(C)on1 2.2%
Cc1nn(-c2ccccc2)c(Cl)c1C1C(C#N)=C(N)Oc2c1c(C)nn2-c1ccccc1 (stereo not given) 2.03%
CCOC(=O)C1=C(C)OC(N)=C(C#N)C1c1c(C)nn(-c2ccc(C)cc2)c1Cl (stereo not given) 1.7%
CC(=O)c1cccc(OCc2cc(C(=O)N(C)Cc3nccs3)no2)c1 -3%
CC(C)(C)c1ccc(N2C(=O)CC(C/C=C/c3ccccc3)C2=O)cc1 (stereo not given) -5.69%
O=C(COC(=O)c1ccc(S(=O)(=O)Nc2ccccc2)cc1)NCc1ccco1 3.75%
O=C(COC(=O)c1ccc(NS(=O)(=O)c2cccs2)cc1)NCC1CCCO1 (stereo not given) -1.37%
CC1CC(=O)Nc2ccccc2N1C(=O)CN1C(=O)C(=O)N(C)C1=O (stereo not given) 3.84%
CC(=O)Nc1ccc(/C=N/Nc2nncc3ccccc23)cc1 -1.2%
Cc1cccc(C)c1NC(=O)COC(=O)CN1C(=O)C2CCCCC2C1=O (stereo not given) -6.55%
O=C1C2C3C=CC(C3)C2C(=O)N1c1ccccc1 (stereo not given) 23.8%
O=C1C2C3CCC(CC3)C2C(=O)N1c1ccccc1 (stereo not given) 3.86%
